According to PubChem BioAssay AID1159580 (chemical genetic matrix, 2015):
Several values for one entry are separate records, joined by “and”; a condition that tells them apart may be missing. Equal entries are not always repeated. Hit rate of the full screen: of about 5,500 compounds, about 2,000 (36%) were called active. Not shown: some 18% with an inconclusive outcome. No stated cut-off is given here; in the data, active means normalized growth mostly below about 0.91 (no sharp cut-off); inconclusive means no clear call, values can overlap the other calls; inactive means mostly above about 0.92. The list shows a part of the results.

Assay: chemical genetic growth profiling, strain panel (AID 1159580);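 further: tested at 20 µM; growth read once vehicle control cultures reached saturation at 30 °C; 1 = growth at the plate median or of vehicle wells; lower values mean less growth of the strain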
Details: S. cerevisiae deletion strains, growth OD

Measured: normalized growth

CCn1cc(C(=O)O)c(=O)c2cc(F)c(N3CCNCC3)cc21
inactive: locus YAL013W, strain DEP1, hits give low values 1 | locus YAL021C, strain ccr4, hits give low values 0.967 | locus YAL026C, strain drs2, hits give low values 0.978 | locus YAL030W, strain snc1, hits give low values 0.988 | locus YBL061C, strain skt5, hits give low values 0.991 | locus YBR009C, strain hhf1, hits give low values 0.983 | locus YBR021W, strain FUR4, hits give low values 0.905 | locus YBR023C, strain chs3, hits give low values 0.989 | locus YBR171W, strain sec66, hits give low values 0.988 | locus YBR229C, strain ROT2, hits give low values 1.01 | locus YBR231C, strain swc5, hits give low values 0.986 | locus YBR279W, strain paf1, hits give low values 0.978 | locus YCL011C, strain gbp2, hits give low values 0.983 | locus YCL016C, strain dcc1, hits give low values 0.998 | locus YCL029C, strain bik1, hits give low values 1 | locus YCL061C, strain MRC1, hits give low values 0.989 | locus YCL069W, strain vba3, hits give low values 0.966 | locus YCR088W, strain abp1, hits give low values 0.992 | locus YDL005C, strain med2, hits give low values 0.973 | locus YDL035C, strain GPR1, hits give low values 1 | locus YDL040C, strain nat1, hits give low values 0.99 | locus YDL074C, strain BRE1, hits give low values 1.02 | locus YDL101C, strain DUN1, hits give low values 1 | locus YDL134C, strain PPH21, hits give low values 0.994 | locus YDL185W, strain tfp1, hits give low values 0.998 | locus YDL192W, strain arf1, hits give low values 0.995 | locus YDR001C, strain nth1, hits give low values 0.98 | locus YDR069C, strain doa4, hits give low values 0.964 | locus YDR101C, strain arx1, hits give low values 0.972 | locus YDR137W, strain rgp1, hits give low values 0.97 | locus YDR159W, strain sac3, hits give low values 0.948 | locus YDR162C, strain NBP2, hits give low values 0.997 | locus YDR195W, strain ref2 0.962 | locus YDR297W, strain sur2, hits give low values 0.992 | locus YDR318W, strain mcm21, hits give low values 0.995 | locus YDR334W, strain swr1, hits give low values 0.981 | locus YDR335W, strain msn5, hits give low values 0.928 | locus YDR388W, hits give low values 1 | locus YDR392W, strain spt3, hits give low values 0.873 | locus YDR502C, strain sam2, hits give low values 1.01 | locus YEL003W, strain gim4, hits give low values 0.984 | locus YEL037C, strain rad23, hits give low values 0.976 | locus YEL061C, strain CIN8 (second series), hits give low values 0.97 | locus YEL061C, strain CIN8, hits give low values 1.01 | locus YER015W, strain faa2, hits give low values 0.987 | locus YER016W, strain bim1, hits give low values 0.986 | locus YER110C, hits give low values 0.996 | locus YER111C, strain swi4, hits give low values 0.975 | locus YER155C, strain BEM2 (second series), hits give low values 0.95 | locus YER155C, strain BEM2, hits give low values 1.01 | locus YER167W, strain BCK2, hits give low values 1 | locus YFR010W, strain ubp6, hits give low values 0.972 | locus YGL078C, strain dbp3, hits give low values 0.998 | locus YGL086W, strain mad1, hits give low values 0.992 | locus YGL167C, strain pmr1, hits give low values 0.985 | locus YGL173C, strain kem1, hits give low values 0.98 | locus YGL227W, strain vid30, hits give low values 0.979 | locus YGL240W, strain doc1, hits give low values 0.973 | locus YGL248W, strain PDE1, hits give low values 1 | locus YGL253W, strain hxk2, hits give low values 0.995 | locus YGR078C, strain PAC10, hits give low values 1 | locus YGR135W, strain pre9, hits give low values 0.988 | locus YGR229C, strain SMI1, hits give low values 1.02 | locus YGR252W, strain gcn5, hits give low values 0.912 | locus YHR013C, strain ard1, hits give low values 0.928 | locus YHR027C, strain rpn1, hits give low values 0.987 | locus YHR030C, strain SLT2, hits give low values 0.999 and 0.974 | locus YHR079C, strain IRE1 (second series), hits give low values 0.995 | locus YHR079C, strain IRE1, hits give low values 0.974 | locus YHR094C, strain hxt1, hits give low values 0.998 | locus YHR129C, strain ARP1, hits give low values 1 | locus YHR142W, strain chs7, hits give low values 0.971 | locus YHR200W, strain rpn10, hits give low values 0.998 | locus YIL066C, strain RNR3, hits give low values 1.01 | locus YIL073C, strain SPO22, hits give low values 1 | locus YIL125W, strain kgd1, hits give low values 1 | locus YIR030C, strain dcg1, hits give low values 0.999 | locus YJL092W, strain hpr5, hits give low values 0.982 | locus YJL095W, strain BCK1 (second series), hits give low values 0.993 | locus YJL095W, strain BCK1, hits give low values 0.991 and 0.996 | locus YJL115W, strain asf1, hits give low values 0.976 | locus YJL129C, strain trk1, hits give low values 0.929 | locus YJL134W, strain LCB3, hits give low values 1 | locus YJL154C, strain vps35, hits give low values 0.974 | locus YJL164C, strain tpk1, hits give low values 0.988 | locus YJL166W, strain qcr8, hits give low values 1 | locus YJL168C, strain set2, hits give low values 1 | locus YJL187C, strain SWE1 (second series), hits give low values 1.01 | locus YJL187C, strain SWE1, hits give low values 0.985
